TDP1 cell noCPT – qHTS for Inhibitors of human tyrosyl-DNA phosphodiesterase 1 (TDP1): qHTS in cells in absence of CPT | DT40 Tdp1-/- hTDP1 cells, no CPT, ATP luminescence, 48 h | Potency, µM (doses to about 46.2 µM), inactives show top-dose activity change, negative = growth inhibition, usual class: inhibitors | hit rate 15% among 420,000 | AID 686978, 2013; note: potency is the fitted concentration of half-maximal effect; nearly all actives have a fitted effect of over 55% in size
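Growth of hTDP1-complemented DT40 Tdp1-knockout cells is measured by ATP luminescence after at least 48 hr compound exposure at 37 °C, with DMSO substituting for the 20 nM CPT used in the parallel screen.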
IL1B secr inh – inhibitors of inflammasome signaling (IL-1 beta secretion). activity change, % at 57.5 µM. AID 743279. THP-1 LPS/ATP IL-1B secretion, AlphaLISA, 16 h; stronger effect = lower value. hit rate 4.7% among 360,000; in the data active = activity change below about -50%; inconclusive = mostly about -30% to -49%
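THP-1 cells pretreated 1 hr with compounds (up to 57.5 uM final), then stimulated with LPS (250 ng/mL final) plus ATP (1.25 mM final); secreted IL-1B measured by AlphaLISA after 16 hr, decreased signal indicating inhibition.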
CtBP-E1A blk – inhibitors of CtBP/E1A interaction; AlphaScreen GST-E1A/His-CtBP binding, 1536-well; stronger effect = lower value; activity change, % (no concentration beside the values); hit rate 0.49% among 340,000; AID 651724; in the data active = activity change below about -65%; inconclusive = mostly about -30% to -63%
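Homogeneous bead-based format: GST-tagged E1A captured on glutathione donor beads, His-tagged CtBP on nickel acceptor beads; compounds precede bead addition by 2 h at 37 °C.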
TDP1 block – blocks human tyrosyl-DNA phosphodiesterase 1; AID 485290; recombinant TDP1, AlphaScreen DNA substrate cleavage; hit rate 0.28% among 350,000; Potency, µM (top dose mostly 130 µM), for inactives: top-dose activity change, negative = inhibition, hits mostly inhibitors; note: potency is the fitted concentration of half-maximal effect; nearly all actives have a fitted effect of over 40% in size
Target sequence (Q9NUW8 whole entry, looked up): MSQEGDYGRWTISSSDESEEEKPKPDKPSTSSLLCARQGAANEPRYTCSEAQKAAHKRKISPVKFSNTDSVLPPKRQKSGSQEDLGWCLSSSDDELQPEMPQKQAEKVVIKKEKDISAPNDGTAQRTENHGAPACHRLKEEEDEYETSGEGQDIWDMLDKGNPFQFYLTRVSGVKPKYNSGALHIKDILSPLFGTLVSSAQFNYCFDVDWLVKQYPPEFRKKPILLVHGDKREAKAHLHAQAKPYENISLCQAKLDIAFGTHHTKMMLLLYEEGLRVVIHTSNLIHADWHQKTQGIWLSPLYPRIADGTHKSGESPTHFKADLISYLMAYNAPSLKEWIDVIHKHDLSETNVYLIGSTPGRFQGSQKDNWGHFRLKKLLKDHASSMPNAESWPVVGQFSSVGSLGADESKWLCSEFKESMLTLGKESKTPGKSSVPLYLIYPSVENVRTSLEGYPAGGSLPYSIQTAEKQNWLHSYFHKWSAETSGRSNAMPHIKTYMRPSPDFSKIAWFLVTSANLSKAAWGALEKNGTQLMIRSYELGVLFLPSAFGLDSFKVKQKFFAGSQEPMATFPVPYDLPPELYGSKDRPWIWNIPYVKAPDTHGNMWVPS
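Tdp1 1 nM final; 15 min RT w/ cpd; substrate 15 nM, 5 min; beads 10 ug/ml, 10 min; AlphaScreen read. Neg ctrl: no enzyme.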
TDP1 cell CPT – growth inhibition of DT40 Tdp1-/-;hTDP1 cells with camptothecin (screen for TDP1 inhibitors); chicken DT40 Tdp1-/-;hTDP1 cells + 20 nM CPT, ATP luminescence, 48 h; Potency, µM (doses to about 46.2 µM), for the others: at the top dose activity change, negative = growth inhibition, hits mostly inhibitors; hit rate 12% among 420,000; AID 686979; note: potency is the fitted concentration of half-maximal effect; nearly all actives have a fitted effect of over 55% in size
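Chicken DT40 Tdp1-/- cells complemented with human TDP1, 400 cells/well, exposed to compounds plus 20 nM camptothecin for at least 48 h at 37 C; viability read as ATP content by CellTiter-Glo luminescence.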
Six1-Eya2 inh – inhibitors of human Six1/Eya2 interaction; AlphaScreen GST-Six1/His-Eya2 binding, biochemical; stronger effect = lower value; activity change, % (concentration not given with the values); hit rate 0.56% among 360,000; in the data active = activity change below about -65%; inconclusive = mostly about -30% to -63%
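Homogeneous AlphaScreen proximity assay pairing GST-Six1 with His-tagged Eya2 (added as 5X mix: 250 nM and 500 nM) in 50 mM Tris pH 8.0, 300 mM NaCl, 1 mM TCEP. Glutathione donor and nickel acceptor beads; 1 h, 37 °C, dark.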
* = called active by the depositor; ? = inconclusive; / = no result shown; ! = not confirmed by another sample; [ ] = remark or other dose. Sampled rows, rich in hits. Any-hit rate of the full collection: about 18%. Unless noted, calls come from the whole dose curve; as a rule, active = well fitted curve in the direction sought with a large enough effect; inconclusive = small, poorly fitted or top-dose-only effect, or another doubt; inactive = no such curve, though single readings can be large; an effect the other way counts as inactive or inconclusive. % is set by controls: 0 for no effect and ±100 for the full control effect.

SMILES	TDP1 cell noCPT	IL1B secr inh	CtBP-E1A blk	TDP1 block	TDP1 cell CPT	Six1-Eya2 inh
Cc1nn(Cc2noc(C(=O)NC(C)c3ccccc3)n2)c(C)c1Br (stereo unspecified)	-25%	/	/	5%	?	/
Cc1ccnc(NCc2c(O)ccc3ccccc23)c1	-17%	-3	/	/	0%	9
CC(C(=O)OCC(=O)c1c(N)n(C)c(=O)n(C)c1=O)N1C(=O)c2ccccc2C1=O (stereo unspecified)	-3%	30	2	0%	7%	7
CCC(CC)c1nnc(NC(=O)c2ccc(S(=O)(=O)N3CCc4ccccc4C3)cc2)s1	-18%	-2	0	5%	-8%	6
CC(C)C(=O)N1CCN(c2ccc(NC(=O)c3ccc(Br)o3)cc2)CC1	-27%	-12	6	5%	?	6
N/C(=N\OC(=O)c1cccnc1)c1ccccc1Cl	?	-9	/	1%	?	-9
Cc1cc(C)cc(NC(=O)CSc2nccn2-c2ccccc2)c1	23µM*	/	/	9%	?	/
COc1ccc(OCC(=O)NCc2ccc3c(c2)CCN3C(=O)c2ccc(F)cc2)cc1	?	/	/	0%	-29%	/
COc1ccc(NC(=O)c2c(NCc3cccs3)sc3c2CCCC3)c(OC)c1	16µM*	/	/	14%	16µM*	/
COc1ccc(-c2cc3nc(C)cc(-c4ccc(OC)cc4)n3n2)cc1	?	38	73	/	?	46
NC(=S)N/N=C/c1ccccc1OCCSc1ccc(Cl)cc1	15µM*	?	-6	8%	13µM*	-16
O=C(Nc1ccc(Cl)c(Cl)c1)Nc1nc(-c2ccccc2)cs1	13µM*	-18	-7	3%	12µM*	5
COc1ccc(S(=O)(=O)NCCc2nnc3ccc(SCC(=O)Nc4cc(C)cc(C)c4)nn23)cc1	?	/	/	5%	21µM*	/
CS(=O)(=O)N(CC(=O)NCc1ccc(Cl)cc1)C1CCCCC1	15µM*	-15	8	1%	21µM*	3
CC(NC(=S)Nc1ccccc1OC(F)F)C(C)(C)C (stereo unspecified)	-12%	5	-7	0%	-6%	-16
Cc1ccc(O)c(N)c1	23µM*	-12	-10	4%	?	1
COc1ccc(C(CC(=O)c2ccc(C)cc2)C(C#N)C#N)cc1OC (stereo unspecified)	5.2µM*	-100*	0	14%	4.1µM*	3
C[C@H](NC(=O)OC(C)(C)C)c1nnc(SCC(=O)c2ccc(Cl)cc2)o1	21µM*	12	1	4%	16µM*	-1
COc1ccc(-c2nc3cc(C)ccc3cc2CN(C(=O)c2cccs2)C2CC2)cc1OC	13µM*	/	/	/	?	/
COc1cc(CNc2ccc(N3CCCC3)cc2)cc(Cl)c1OC	2.6µM*	?	?	0%	2.3µM*	?
O=C(OC(c1ccccc1)c1nccc2ccccc12)c1cc([N+](=O)[O-])cc([N+](=O)[O-])c1 (stereo unspecified)	21µM*	-1	?	11%	15µM*	?
Fc1ccc(-c2nnc(-c3ccc4ccccc4c3)o2)cc1	-27%	4	12	/	-27%	0
NC(=O)CC(NC(=O)c1cccc(Br)c1)c1ccc(N2CCC(N3CCCCC3)CC2)c([N+](=O)[O-])c1 (stereo unspecified)	-2%	-5	4	/	-6%	0
Cc1ccc2nc(SCC(=O)Nc3ccc(C(N)=O)cc3)[nH]c2c1	-26%	-6	-2	9%	8%	-7
CCOC(=O)CNC(=S)N(Cc1ccccc1)Cc1cccs1	-2%	-5	-14	1%	0%	1
SMILES	TDP1 cell noCPT	IL1B secr inh	CtBP-E1A blk	TDP1 block	TDP1 cell CPT	Six1-Eya2 inh
COc1cc(NS(=O)(=O)c2ccc3[nH]c(=O)[nH]c3c2)cc(OC)c1	19%	-2	-4	-6%	-27%	-5
CC(=O)Nc1ccc(-c2csc(NC(=O)C3CCN(S(=O)(=O)c4cccs4)CC3)n2)cc1	8.2µM*	20	-15	8%	16µM*	0
COc1c(S(=O)(=O)N2CCN(c3ccc(F)cc3)CC2)ccc(Cl)c1Cl	?	-22	-5	4%	?	-5
O=C1[C@@H]2[C@H]3[C@H](O)[C@H](O)C/C(=N/OC[C@@H](O)COCc4ccco4)[C@@H]3CC[C@H]2C(=O)N1c1ccc(F)cc1F	/	/	/	2%[21 µM]	/	/
CCCCNC(=O)C[C@@H]1C[C@@]2(C(=O)OCC)CCC=C2N(Cc2ccc3c(c2)OCO3)C1=O	?	2	10	/	?	0
COCCNC(=O)c1ccc2c(c1)N(Cc1c(F)cccc1Cl)C(=O)c1ccccc1S2	21µM*	/	/	2%	-27%	/
Cc1cccc(NC(=O)Nc2ccccc2)n1	-4%	-4	1	/	-3%	0
Cc1ccc(/C=C2/NC(=O)N(Cc3ccc(Br)cc3)C2=O)o1	?	-9	14	8%	?	-4
Cc1cccc(NC(=O)CSc2nc3c([nH]c4ccccc43)c(=O)n2C)c1	12µM*	18	6	-4%	8.2µM*	0
CCC(NC(=O)CNC(=O)c1ccc2c(c1)OCO2)c1ccc(Br)cc1 (stereo unspecified)	-27%	-23	-2	-3%	-28%	6
OC[C@@H]1CN(Cc2ccccc2)C[C@H](n2cnc3c(N4CCN(c5ccccc5)CC4)ncnc32)O1	?	-6	?	/	?	?
O=c1[nH]c(CN2CCN(c3ccccc3)CC2)nc2scc(-c3ccccc3)c12	5.2µM*	0	2	6%	13µM*	-1
Cc1cc2cc(CCNC(=O)C(C)C)c(=O)[nH]c2cc1C	-22%	5	3	/	-4%	3
CCOc1cccc(C(=O)NC(=S)Nc2cccc(NC(=O)c3ccccc3Cl)c2)c1	21µM*	?	-13	-3%	?	-21
CCSc1ncc(Cl)c(C(=O)Nc2c(C(=O)Nc3cccc(C)c3)oc3ccccc23)n1	3%	/	/	11%	-17%	/
CCC(C)C(NC(=O)c1ccc(Cl)cc1)C(=O)Nc1cccnc1 (stereo unspecified)	-2%	-85*	0	-10%	-9%	-7
CN(C(=O)c1ccc(NC(=O)Cc2ccc(NC(=O)C3CCN(C(=O)CCc4ccccc4)CC3)cc2)cc1)C1CC1	18µM*	-9	7	8%	26µM*	-1
COc1ccc(NC(C)=O)cc1NS(=O)(=O)c1ccc2c(c1)OCCO2	5%	-3	-17	0%[56.1 µM]	-4%	2
CCC1CCCCN1C(=O)Cn1c(=O)n(CCCCCC(=O)NCc2ccccc2Cl)c(=O)c2sccc21 (stereo unspecified)	18µM*	/	/	5%	?	/
NS(=O)(=O)c1cccc(NC(=O)c2ccccc2NS(=O)(=O)c2ccc(F)cc2)c1	-2%	24	-11	14%	11%	1

Screening results: PubChem, National Center for Advancing Translational Sciences (NCATS)
